Compound activity from PubChem.
HT1080NT lethal – kills 2HG-producing HT-1080-NT fibrosarcoma cells; HT-1080-NT fibrosarcoma viability, CellTiter-Glo ATP luminescence, 48 h; Potency, µM (titrated, usually from 46.1 µM), for the others: at the top dose activity, negative = less viability, actives largely listed as cytotoxic; hit rate 1.6% among 360,000; AID 686970;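 also: NT is the 2HG producing partner of a matched IDH1 knockdown line; 0% = DMSO-treated cells and -100% = media-only wells without cells; nearly all actives have a fitted effect of over 55% in size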
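HT-1080-NT fibrosarcoma cells (2HG-overproducing), 750 cells/well in RPMI with 5% FBS, dosed after 2 h and incubated 48 h at 37C. CellTiter-Glo luminescence normalized to DMSO and no-cell wells; concentration-response curves fitted and classed.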
KB-3-1 cytotox – kills parental KB-3-1 adenocarcinoma cells | AID 1347075 | KB-3-1 viability, CellTiter-Glo ATP luminescence, 72 h | hit rate 1.4% among 400,000 | Potency, µM (series often up to 46.1 µM), usual class: cytotoxic; also: nearly all actives have a fitted effect of over 60% in size
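Here the drug-naive KB-3-1 line serves as comparator for MDR sub-line selectivity; cells received compound titrations, 72 h at 37 °C, then CellTiter-Glo readout.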
TDP1 cell noCPT – qHTS for Inhibitors of human tyrosyl-DNA phosphodiesterase 1 (TDP1): qHTS in cells in absence of CPT; DT40 Tdp1-/- hTDP1 cells, no CPT, ATP luminescence, 48 h; Potency, µM (titrated, usually from 46.2 µM), without a hit: top-dose activity change, negative = growth inhibition, actives largely listed as inhibitors; hit rate 15% among 420,000; also: nearly all actives have a fitted effect of over 55% in size
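Stably hTDP1-transfected Tdp1-null chicken DT40 cells were treated with library compounds minus camptothecin and grown for at least 48 hr at 37 °C, after which cellular ATP was quantified by luminescence.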
HT1080 IDH1KD tx – kills HT-1080 cells with IDH1 knockdown | Potency, µM (top dose mostly 46.1 µM), without a hit: top-dose activity, negative = toxicity, actives largely listed as cytotoxic | AID 686971 | hit rate 2% among 360,000 | HT-1080 IDH1 knockdown viability, ATP luminescence, 48 h;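 also: 0% = DMSO wells and -100% = cell-free medium wells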
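Viability of IDH1-knockdown HT-1080 fibrosarcoma cells was assessed by CellTiter-Glo after 48 h at 37 °C with titrated compound; concentration-effect curves were classified by fit quality and response size.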
KB-V1 cytotox – KB-V1 MDR subline cytotoxicity; KB-V1 MDR cells viability, CellTiter-Glo, 72 h; Potency, µM (top dose mostly 46.1 µM), most hits filed as cytotoxic; hit rate 3.4% among 400,000; AID 1347076; also: nearly all actives have a fitted effect of over 60% in size
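KB-V1 cells (P-gp-expressing MDR subline of KB-3-1) in phenol-red-free DMEM with 10% FBS were exposed to library compounds over a concentration series for 72 h at 37 degrees C. Viability read by CellTiter-Glo luminescence; concentration-effect curves fitted after normalization.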
DT40 TDP1 CPT – DT40-hTDP1 cell growth loss with CPT; chicken DT40 Tdp1-/-;hTDP1 cells + 20 nM CPT, ATP luminescence, 48 h; Potency, µM (titrated, usually from 46.2 µM), without a hit: at the highest dose activity change, negative = growth inhibition, usual class: inhibitors; hit rate 12% among 420,000; AID 686979; also: nearly all actives have a fitted effect of over 55% in size
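Chicken DT40 Tdp1-/- cells stably complemented with human TDP1 were seeded at 400 cells/well in medium containing 20 nM camptothecin, exposed to pin-transferred compounds, and grown at 37 °C for at least 48 hr. Viability was read as ATP luminescence.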
* marks the source's active call; other numbers are inactive results; i = inactive; u = inconclusive; x = no result given; [ ] = remark or other dose. In the library only some 19% were active in any assay of this set; here they are far more common. Calls follow the shape of the dose curve; as a rule, active = well fitted curve in the direction sought with a large enough effect; inconclusive = small, poorly fitted or top-dose-only effect, or another doubt; inactive = no such curve, though single readings can be large; an effect the other way counts as inactive or inconclusive. Unless noted, % is scaled to controls: 0 for no effect and ±100 for the full control effect; potency is read from the fitted curve at half-maximal effect.

SMILES | HT1080NT lethal | KB-3-1 cytotox | TDP1 cell noCPT | HT1080 IDH1KD tx | KB-V1 cytotox | DT40 TDP1 CPT
COC(=O)C1=C(c2cccc(OCc3ccccc3)c2)C[C@@H]2CC[C@H]1N2C(=O)NCc1ccc(C(C)(C)C)cc1 | -4% | i | 21µM* | 1% | i | u
COc1ccc(CCNC(=O)c2c(N)n(CCN3CCOCC3)c3nc4ccccc4nc23)cc1OC | u | i | 13µM* | u | u | 15µM*
Cc1nc(N)sc1CCN | x | x | -7% | x | x | u
COc1ccc(/C=C/C(=O)N2CC3C[C@@H](C2)Cn2c3cccc2=O)cc1OC | x | x | -4%[9.04 µM] | x | x | 17%[9.04 µM]
COC(=O)C1=C(c2ccccc2)C[C@@H]2CC[C@H]1N2C(=O)NCc1ccc(C(F)(F)F)cc1 | 0% | i | u | -1% | i | u
CC1C(c2ccccc2)OC(=O)N1C (stereo not given) | -3% | i | -2% | 17% | i | -10%
Cc1cc(Cl)ccc1C(=O)C1CCCN(Cc2ccon2)C1 (stereo not given) | 0% | i | u | 1% | 16µM* | u
CCCC(=O)NC(Oc1ccc(Cl)cc1Cl)C(Cl)(Cl)Cl (stereo not given) | 3% | i | -16% | 1% | i | -4%
COC(=O)C1=C(c2cccc(OCc3ccccc3)c2)C[C@@H]2CC[C@H]1N2C(=O)NCc1ccccc1C(F)(F)F | 2% | i | 23µM* | -3% | i | 21µM*
O=C1NCN(c2ccccc2)C12CCN(C(c1cc3ccccc3o1)c1nnnn1C1CCCCC1)CC2 (stereo not given) | u | u | u | u | i | u
O=C(O)c1cc(O)c(O)c(O)c1 | x | x | 0.92µM* | x | x | 0.58µM*
CC1CCCC(NC(=O)COC(=O)c2cn(C)c3ccccc23)C1C (stereo not given) | 3% | i | -27% | 1% | i | -26%
CCc1ccc([C@H]2[C@@H]3C(=O)C[C@@H]4C(=O)N(Cc5ccccc5)C(=O)[C@@H]4[C@@H]3CN2S(=O)(=O)c2ccc(C)cc2)cc1 | 0% | i | u | 6% | i | u
C[C@@H]1CC[C@H]2[C@@H](C)C(=O)O[C@@H]3O[C@@]4(C)CC[C@@H]1[C@]32OO4 | -2% | i | 4.1µM* | -13% | u | 0.65µM*
Nc1c(C(=O)NCc2ccco2)c2nc3ccccc3nc2n1CCN1CCOCC1 | u | i | u | u | u | u
C[C@@H]1CCCCO[C@@H](CN(C)S(=O)(=O)c2ccc(F)cc2)[C@@H](C)CN([C@H](C)CO)C(=O)c2cc(N(C)C)ccc2O1 | -3% | i | 21µM* | 1% | i | u
C1=C(c2c[nH]c3ccccc23)CCN(Cc2ccccc2)C1 | u | u | 4.6µM* | u | i | 9.2µM*
COC(=O)C1=C(c2cc3ccccc3s2)C[C@@H]2CC[C@H]1N2C(=O)NCCNC(C)=O | 7% | i | -13% | 3% | i | -7%
CN1CCCC2(CCN(C(=O)c3csnn3)CC2)C1 | x | x | -3% | x | x | 11%
O=c1[nH]c(=O)n(-c2ccccc2)c(O)c1/C=C1/C(c2ccccc2)=Nc2ccccc21 | 4.1µM* | 3.3µM* | 2.3µM* | 2.1µM* | 2.9µM* | 2.1µM*
CCCOC(=O)c1c(N)n(Cc2cccs2)c2nc3ccccc3nc12 | -15% | i | u | -24% | i | 18µM*
O=C(CCN1CC1)OCCOC(=O)CCN1CC1 | 6% | u | 4.6µM* | 13% | i | 5.2µM*
CC(C)(C)NCC(O)c1ccccc1Cl (stereo not given) | x | x | -4% | x | x | -3%
O=C1NC(=O)N(CCc2ccc(F)cc2)C(=O)/C1=C/c1cccs1 | u | i | 16µM* | -27% | i | 16µM*
